Values without a mark were called inactive. Calls of active or inactive are those of the source. Calls come from the whole dose curve; as a rule, active = well fitted curve in the direction sought with a large enough effect in the repeat runs; inconclusive = weak or mixed curves; inactive = flat fitted curve, though single readings scatter.
Experiment: qHTS assay to test for compound auto fluorescence at 460 nm (blue) in HEK293 cell free culture (AID 720681)
Settings: cell-free medium, autofluorescence 405/460 nm (blue); series mostly up to 91.3 µM; fluorescence, % of fluorescent control: at the top concentration
In short: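 Compounds were added to cell-free DMEM with 10% FBS and fluorescence read directly. The blue channel used 405 nm excitation and 460 nm emission, with triamterene as the reference fluorophore.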
% is set by controls: 0 for no effect and ±100 for the full control effect.

Structure (SMILES) | Potency | fluorescence, % of fluorescent control
C=C(c1ccc(C(=O)O)cc1)c1cc2c(cc1C)C(C)(C)CCC2(C)C | inactive | –
CN1[C@@H]2CC[C@@H]1CC(OC(=O)C(CO)c1ccccc1)C2 (some centres not stated) | – | -0.103% [at 46 µM]
CN(C)c1ccc(N=Nc2ccccc2C(=O)O)cc1 | – | -0.321%
O=C1c2c(O)ccc(O)c2C(=O)c2c(NCCNCCO)ccc(NCCNCCO)c21 | – | -0.133% [at 18.6 µM]
CCCCCCCC/C=C\CCCCCCCC(=O)N(C)CC(=O)O | – | -0.318%
Clc1ccc(C(Cn2ccnc2)OCc2ccsc2Cl)c(Cl)c1 (configuration not stated) | – | 0.0111% [at 46 µM]
CCCCOc1ccc(C(=O)CCN2CCCCC2)cc1 | – | 0.0618% [at 18.6 µM]
COc1ccc2sc(C(=O)Nc3nnn[nH]3)c(OC(C)C)c2c1 | – | 0.0266%
Cc1c(-c2ccc(O)cc2)n(Cc2ccc(OCCN3CCCCCC3)cc2)c2ccc(O)cc12 | – | 0.118% [at 46 µM]
CN(C)c1ccc(N=NS(=O)(=O)O)cc1 | – | 2.93%
c1cc(OCC2CO2)cc(OCC2CO2)c1 (configuration not stated) | – | -0.048%
Cc1cc2c(C(C)C)c(O)c(O)c(C=O)c2c(O)c1-c1c(C)cc2c(C(C)C)c(O)c(O)c(C=O)c2c1O | – | 0.158% [at 46 µM]
C=C[C@](C)(O)CC[C@@H]1[C@@]2(C)CCCC(C)(C)[C@@H]2CC[C@@]1(C)O | – | -0.0289%
CC(=O)OC(OC(C)=O)c1ccc([N+](=O)[O-])o1 | – | 0.976% [at 95.7 µM]
COC(=O)C1=C(C)NC(C)=C(C(=O)OCCCN2CCC(c3ccccc3)(c3ccccc3)CC2)C1c1cccc([N+](=O)[O-])c1 (configuration not stated) | – | -0.274% [at 46 µM]
CC=O | – | 0.0629% [at 95.7 µM]
CCN(CC)CCOc1ccc(C(O)(Cc2ccc(Cl)cc2)c2ccc(C)cc2)cc1 (configuration not stated) | – | 0.0163% [at 46 µM]
N#CSCSc1nc2ccccc2s1 | – | 0.0734%
S=C(SSSSSSC(=S)N1CCCCC1)N1CCCCC1 | – | -0.263% [at 18.6 µM]

Structure (SMILES) | Potency | fluorescence, % of fluorescent control
Cc1cc(Nc2ccc(O)cc2)ccc1N | – | -0.306%
CCCCCCOc1cc(C)c(O)c(C)c1C | – | -0.0351% [at 95.7 µM]
NC(=O)c1nc(-c2cccc(-c3cc(F)ccc3OCC(F)(F)C(F)(F)F)c2)n[nH]1 | – | -0.167%
COC(=O)[C@]1(C)CCC[C@@]2(C)[C@H]1CC=C1C=C(C(C)C)CC[C@@H]12 | – | -0.0019%
O=C1NC2CCCCN2C12CCN(CCCN1c3ccccc3CCc3ccc(Cl)cc31)CC2 (configuration not stated) | – | 0.192% [at 46 µM]
NCCCC(O)(P(=O)(O)O)P(=O)(O)O | – | -0.0492% [at 46 µM]
Oc1ccc(-c2ccc(O)cc2)cc1 | – | 0.0168%
CNCC[C@H](Oc1cccc2ccccc12)c1cccs1 | – | 0.144% [at 46 µM]
SCCCCCCCCS | – | 0.008%
NC(=O)C(=O)N/N=C/c1ccc([N+](=O)[O-])o1 | – | 0.339% [at 46 µM]
C[C@]12CC[C@H]3C(=CCc4cc(O)ccc43)[C@@H]1CCC2=O | – | 0.002%
CN1[C@@H]2CC[C@H]1CC(OC(=O)C(CO)c1ccccc1)C2 (some centres not stated) | inactive | –
O=C1Nc2ccc(Cl)cc2[C@@](C#CC2CC2)(C(F)(F)F)O1 | – | -0.0081% [at 46 µM]
C[C@H]1O[C@@H](O[C@H]2[C@@H](O)C[C@H](O[C@H]3[C@@H](O)C[C@H](O[C@H]4CC[C@@]5(C)[C@H](CC[C@@H]6[C@@H]5C[C@@H](O)[C@]5(C)[C@@H](C7=CC(=O)OC7)CC[C@]65O)C4)O[C@@H]3C)O[C@@H]2C)C[C@H](O)[C@@H]1O | inactive | –
CC1=C(/C=C/C(C)=C/C=C/C(C)=C\C=O)C(C)(C)CCC1 | – | 1.18%
CC(C)(C)CC(C)(C)c1ccccc1O | – | 0.0078%
CN(C)CCCN1c2ccccc2CCc2ccccc21 | inactive | –
NC1(c2ccc(-c3nc4ccn5c(=O)[nH]nc5c4cc3-c3ccccc3)cc2)CCC1 | – | 0.416% [at 46 µM]
